In the library only some 2.2% were active in any assay of this set; here they are far more common.
Abeta yeast res = A-beta toxicity reversal in yeast. yeast expressing A-beta42, growth rescue, OD600, 48 h; response scale: 0% DMSO, 100% iron-clioquinol control. AID 1347071. 410,000 tested, 0.063% active. Potency, µM (series often up to 46.1 µM), hits mostly activators; note: nearly all actives have a fitted effect of over 55% in size
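Yeast A-beta toxicity model in growth medium with pinned compounds, 48 h at 30 C; growth read as absorbance at 600 nm. Normalized to FeCl3/clioquinol equimolar mix (positive) and DMSO (negative).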
aSyn yeast inh = alpha-synuclein toxicity inhibition in yeast. Yeast expressing alpha-synuclein, growth rescue, BacTiter-Glo, 24 h. Potency, µM (highest dose often 46.1 µM), for inactives: at the top dose growth rescue (activation), hits mostly activators. 370,000 tested, 0.14% active. AID 652106; note: % of control where 0% means no effect; nearly all actives have a fitted effect of over 65% in size
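Rescue of yeast growth: cells expressing toxic alpha-synuclein, induced in galactose at OD600 0.02, incubated with compound 24 h at 30 C. ATP luminescence quantified growth; inhibitors of toxicity appear as activators.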
FUS suppressor = suppressors of FUS proteinopathy in yeast; AID 1347120; 390,000 tested, 0.24% active; Potency, µM (top dose mostly 76.6 µM), actives largely listed as activators; S. cerevisiae FUS-expressing, growth rescue, OD600, 24 h;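 note: plate controls were DMSO vehicle for no effect and reference control for full effect; nearly all actives have a fitted effect of over 55% in size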
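S. cerevisiae expressing FUS from galactose induction served as the toxicity model. Growth after 24hr at 30C, read as absorbance at 600 nm, indicates suppression of toxicity; compounds dosed at several concentrations.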
Mito fusion act = blocks mitochondrial division or promotes mitochondrial fusion. S. cerevisiae fusion-defective mutant growth rescue, CellTiterGlo 48 h. Potency, µM (titrated, usually from 46.1 µM), for inactives: at the top dose growth rescue (activation), hits mostly activators. 320,000 tested, 0.23% active; note: % of control where 0% means no effect; nearly all actives have a fitted effect of over 45% in size
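Temperature-sensitive fusion-defective S. cerevisiae (e.g. fzo1-1, mgm1-5) were grown with compound in YPEG medium (3% ethanol, 3% glycerol) for 48 hours at 37C. Growth rescue was measured as viability by CellTiterGlo luminescence after 10 minutes at ambient.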
TDP43 rescue = inhibitors of TDP-43 toxicity in yeast | AID 652104 | 410,000 tested, 1.8% active | Potency, µM (top dose mostly 46.1 µM), for inactives: at the highest dose growth rescue (activation), actives largely listed as activators | TDP-43 expressing yeast growth rescue, BacTiter-Glo, 24 h; note: % of control where 0% means no effect; nearly all actives have a fitted effect of over 50% in size
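In this qHTS, compounds that restore growth of yeast expressing TDP-43 appear as activators. Cells (OD600=0.02, galactose medium, raffinose-pregrown) are incubated with compound 24 hr at 30 deg C and growth is quantified by BacTiter-Glo.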
An asterisk follows results filed as active; i = inactive; ? = inconclusive; / = not tested or not shown; ! = repeats disagree; [ ] = remark or other dose. Calls come from the whole dose curve; as a rule, active = well fitted curve in the direction sought with a large enough effect; inconclusive = small, poorly fitted or top-dose-only effect, or another doubt; inactive = no such curve, though single readings can be large; an effect the other way counts as inactive or inconclusive. Potency is the fitted concentration of half-maximal effect.

SMILES	Abeta yeast res	aSyn yeast inh	FUS suppressor	Mito fusion act	TDP43 rescue
O=C(Nc1ccccc1Sc1ccccc1)c1ccc(F)cc1	14.1µM*	-8.6%	i	11.2%	14.8%
Clc1ccc(CSc2nnc(-c3cccnc3)o2)cc1	i	8.3%	i	7.7%	11.2µM*
Brc1ccc(-c2nnc(-c3ccccc3Br)o2)cc1	i	-1.8%	i	-2.6%	-20.8%
O=C(CCCC(=O)OCC(Cl)=C(Cl)Cl)Nc1cccc2ccccc12	i	-5.5%	i	8.3%	20.3%
CCn1c2ccccc2c2cc(/C=N/n3cnnc3)ccc21	i	?	i	-15.7%	?
COCCNc1cc(N)c([N+](=O)[O-])cc1[N+](=O)[O-]	i	4.7%	i	4.0%	11.2µM*
CCc1nc(N2CCN(C(=O)c3ccccc3)CC2)c(C#N)c2c1COC(C)(C)C2	i	8.4%	i	5.2%	20µM*
CCCN1C(=O)/C(=C/c2ccc(N3CCOCC3)cc2)NC1=S	i	-13.2%	i	4.5%	-2.2%
Cn1c(N)c(C(C[N+](=O)[O-])c2ccccc2Cl)c(=O)n(C)c1=O (stereo not drawn)	i	-25.0%	i	/	14.1µM*
Cc1cccc(-c2nc(CCNC(=O)c3ccccc3Br)cs2)c1	i	/	i	/	12.6µM*
COc1ccc(NC(=O)N2CCN(S(=O)(=O)c3ccc4c(ccn4C)c3)CC2)c(OC)c1	i	1.7%	12.6µM*	/	0.0%
COc1ccccc1CNC(=O)c1ccc2c(c1)nc(C)n2-c1cccc(C)c1	i	/	i	/	/
COc1ccc(C2NC(=S)N(c3ccccc3)C(C)=C2C(=O)Nc2ccccc2)cc1 (stereo not drawn)	i	1.1%	i	4.4%	6.7%
Cc1ccccc1NC(=O)C(C)SCc1ccccc1 (stereo not drawn)	i	9.2%	i	2.2%	14.9%
Cn1c(=O)c(-c2cccc(Cl)c2)c(O)c2ccccc21	i	7.0%	i	/	11.2µM*
Oc1ccc(-c2nc3ccccc3s2)cc1	i	-17.2%	i	7.4%	35.5µM*
Cc1nc(C)c(-c2csc(Nc3ccccn3)n2)s1	?	-20.6%	i	-4.9%	35.5µM*
Cc1cccc(CCNc2ncnc3onc(-c4ccc(Cl)cc4)c23)c1	i	/	i	/	35.5µM*
O=C(NNc1nc2ccc(Cl)cc2s1)c1cc(-c2cccs2)nc2ccccc12	?	?	i	-7.0%	4.47µM*
c1ccc2nc(N3CCN(Cc4ccc5c(c4)OCO5)CC3)cnc2c1	i	1.7%	i	1.1%	6.4%
CCCc1nc2ccc(NC(C)=O)cc2c(=O)n1Cc1ccccc1Cl	i	-1.4%	i	-1.2%	20µM*
O=C(CCCC(=O)OCC(Cl)=C(Cl)Cl)Nc1ccc(F)cc1	i	10.4%	i	5.3%	15.8µM*
CCCN1CNc2c(c(=O)[nH]c(=S)n2CCCc2ccccc2)C1	/	0.9%	/	/	/
Cc1ccc2ccc(C(Nc3ccccc3)c3ccc(C(C)C)cc3)c(O)c2n1 (stereo not drawn)	?	11.2µM*	i	/	?
Cc1ccc(S(=O)(=O)N2CCC(C)CC2)c([N+](=O)[O-])c1	i	14.1%	i	-1.1%	17.8µM*
SMILES	Abeta yeast res	aSyn yeast inh	FUS suppressor	Mito fusion act	TDP43 rescue
CC1CC(C)(C)N(C(=O)NC2CCCCC2)c2ccccc21 (stereo not drawn)	i	-8.0%	/	0.4%	14.1µM*
CC(C)CNc1ncnc2oc(-c3ccco3)c(-c3ccco3)c12	/	8.3%	/	/	/
COc1cccc(NC(=O)CN(C)C(=O)c2cccc(NS(=O)(=O)c3ccccc3)c2)c1	i	-8.2%[1.84 µM]	?	-0.9%	6.7%
Cc1cc(-c2csc(Nc3ccccn3)n2)ccc1F	?	-24.5%	i	-8.3%	3.98µM*
Cc1ccc2[nH]c(C(=O)N3CCCC(Nc4ccc(F)cc4)C3)cc2c1 (stereo not drawn)	i	24.5%	?	9.0%	22.4µM*
Cc1ccnc(Nc2nc(-c3ccc(F)cc3)cs2)c1	i	-32.2%	i	-2.3%	7.94µM*
Cc1occc1C(=O)N1CCN(c2ccc([N+](=O)[O-])cc2)CC1	i	-1.4%	i	-0.3%	0.0%
O=C(Nc1ccc(C(=O)N2CCN(c3ccc(Cl)cc3)CC2)cc1)C1=CSCCO1	i	0.6%	i	-5.2%	-11.8%
Cc1cc(C)cc(NC(=O)CSc2c(C(C)C)cnc3c2c(=O)n(C)c(=O)n3C)c1	i	/	i	/	?
O=C(Oc1ccc(=O)n(-c2ccccc2)n1)c1ccc(F)cc1	i	2.5%	i	0.1%	22.4µM*
COc1ccccc1C/C(N)=N/OC(=O)c1cccc([N+](=O)[O-])c1C	i	-56.2%	i	-12.8%	20µM*
N/C(=N\OC(=O)Cc1cccs1)c1cccc([N+](=O)[O-])c1	i	27.5%	i	1.1%	11.2µM*
COc1ccccc1/C=N/NC(=O)c1cccc(OC(F)(F)C(F)F)c1	i	-14.6%	/	0.4%	-0.6%
O=C(Cn1c(-c2cncs2)nc2ccccc21)NCc1cccs1	/	/	i	/	/
CCCCCCC[n+]1c(/C=C/c2ccc(N(C)C)cc2)sc2ccccc21	/	-89.0%	/	/	/
S=C(NCCc1ccccc1)Nc1ccc(N2CCCCC2)cc1	8.91µM*	-9.1%	i	-44.3%	29.6%
O=C(COC(=O)c1ccccc1OCc1cccc(Br)c1)Nc1ccc(Br)cc1	/	-7.9%	/	/	/
Cc1ccc(NC(=O)Cn2cc(C(=O)C3CCCCC3)c3ccccc32)cc1	i	/	i	/	18.7%
O=C(c1ccc(Nc2nc3ccccc3n3nnnc23)cc1)N1CCN(c2ccc(F)cc2)CC1	?	/	i	/	10µM*
Cc1ccc(/C=C/c2onc(C)c2S(=O)(=O)N2CCC(C(=O)Nc3ccccc3C(F)(F)F)CC2)cc1	i	/	i	/	17.3%
Cc1nc2scc(-c3ccc(Cl)cc3)c2c(=O)n1N	i	0.1%	i	1.5%	11.1%
O=C1CC(c2ccc(F)cc2)CC2=C1C=Nc1ccccc1N2 (stereo not drawn)	i	-2.6%	i	8.9%	22.4µM*
COC(=O)C1=C(C)NC(C)=C(C(=O)OC)C1c1ccc(-c2cccc([N+](=O)[O-])c2)o1	i	0.1%	i	1.3%	15.9%
O=C(Oc1ccc(=O)n(-c2ccccc2)n1)c1ccc(Cl)cc1	i	-6.6%	i	2.7%	?
COc1ccc(S(=O)(=O)N2CCCCC2)cc1NC(=S)Nc1cccc(Cl)c1C	i	0.9%	2.82µM*	3.6%	-6.3%
COc1ccc(NC(=O)C2Cc3c(-c4ccc(Cl)cc4)ccnc3O2)cn1 (stereo not drawn)	i	13.5%	i	/	35.5µM*
COc1ccc(F)cc1-c1cc(C(=O)Nc2ccc(C)c(NS(C)(=O)=O)c2)[nH]n1	i	-5.9%	i	/	0.0%
CC1CCC2(CC1)CCC2NCc1ccc(Cl)cc1 (stereo not drawn)	/	/	i	/	/
O=C(Nc1nc(OCCN2CCCC2=O)cnc1/C=C\c1ccccc1)c1cc2ccccc2s1	i	?	39.8µM*	/	18.9%

Screening data (PubChem)
